High-throughput results: PubChem BioAssay, National Center for Advancing Translational Sciences (NCATS)
RORg inh – inhibitors of mouse ROR gamma transcriptional activity | Potency, µM (highest dose often 53.6 µM), most hits filed as inhibitors | AID 2551 | Drosophila S2 Gal4-RORgamma UAS-luciferase reporter, 20 h | 310,000 tested, 5.4% active | P51450; further: nearly all actives have a fitted effect of over 60% in size
Target sequence (P51450 whole entry, looked up, the tested form may be a part): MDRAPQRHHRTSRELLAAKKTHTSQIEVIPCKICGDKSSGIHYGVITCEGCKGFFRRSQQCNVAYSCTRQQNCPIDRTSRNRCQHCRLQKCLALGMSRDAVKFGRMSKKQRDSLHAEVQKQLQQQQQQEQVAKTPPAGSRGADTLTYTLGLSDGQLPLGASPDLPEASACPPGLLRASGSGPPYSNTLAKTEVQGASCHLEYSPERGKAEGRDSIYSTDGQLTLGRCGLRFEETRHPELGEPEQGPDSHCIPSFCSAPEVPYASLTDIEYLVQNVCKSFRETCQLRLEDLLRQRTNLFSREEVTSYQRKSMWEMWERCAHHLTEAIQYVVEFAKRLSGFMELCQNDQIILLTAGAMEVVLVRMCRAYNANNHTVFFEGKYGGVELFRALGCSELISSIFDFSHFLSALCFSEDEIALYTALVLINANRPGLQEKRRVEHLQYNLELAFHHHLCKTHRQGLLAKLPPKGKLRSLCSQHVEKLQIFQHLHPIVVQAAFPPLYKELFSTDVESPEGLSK
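Drosophila Schneider cells stably carrying a metallothionein-driven Gal4 DBD–ROR gamma fusion and a UAS-Photinus luciferase reporter were exposed to compound for 1 hr, then induced with copper sulfate (700 uM final) for 20 hr at ambient temperature before luminescence reading.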
SW480 rerep – DNA re-replication induction in SW480 cells; 340,000 tested, 1.8% active; Potency, µM (titrated, usually from 46.1 µM), actives largely listed as activators; SW480 DNA re-replication, Hoechst DNA content imaging, 48 h; further: nearly all actives have a fitted effect of over 55% in size
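Cells (250 per well) received 23 nL compound or DMSO by pin tool and were kept 48 hr at 37 C, 5% CO2. Nuclei were then stained with Hoechst for 40 min and scanned for DNA content.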
VP16 counter – Gal4-VP16 reporter inhibition counter-screen. Drosophila S2 Gal4-VP16 UAS-luciferase, luminescence, 20 h. Potency, µM (series often up to 53.6 µM), most hits filed as inhibitors. 310,000 tested, 3.5% active. AID 2546;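 further: Gal4-VP16 expression switched on by copper sulfate through the metallothionein promoter; nearly all actives have a fitted effect of over 50% in size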
IL-1B inflam inh – inhibitors of inflammasome signaling (IL-1 beta secretion); THP-1 LPS/ATP IL-1B secretion, AlphaLISA, 16 h; hits give low values; activity change, % at 57.5 µM; 360,000 tested, 4.7% active; AID 743279; in the data active means activity change below about -50%; inconclusive means mostly about -30% to -49%
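Secreted IL-1B measured by AlphaLISA bead assay after 16 h compound exposure of THP-1 cells; compounds (final up to 57.5 uM) added 1 h before LPS (250 ng/mL) and ATP (1.25 mM) stimulation; lower signal means less secretion.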
MCF10A rerep – induces DNA re-replication in MCF 10a normal breast cells; Potency, µM (highest dose often 46.1 µM), most hits filed as activators; AID 624296; 350,000 tested, 2.9% active; MCF 10A DNA re-replication, Hoechst nuclear intensity, 48 h; further: nearly all actives have a fitted effect of over 50% in size
A number is an active result; i = inactive; ? = inconclusive; nt = no result shown; ! = a repeat was not active; [ ] = dose if it differs, or a comment. Compounds with a hit are over-represented: about 11% of the library has one in this group of screens. Unless noted, the call rests on the fitted dose curve; in most records, active means well fitted curve in the direction sought with a large enough effect; inconclusive means small, poorly fitted or top-dose-only effect, or another doubt; inactive means no such curve, though single readings can be large; an effect the other way counts as inactive or inconclusive.

SMILES	RORg inh	SW480 rerep	VP16 counter	IL-1B inflam inh	MCF10A rerep
Nc1nc(-c2cccc(NS(=O)(=O)c3ccccc3)c2)cs1	?	i	17.8µM	i	i
Cc1cc(C)c2c(n1)sc1c(N3CCN(CCO)CC3)ncnc12	i	i	i	-77	?
COc1ccc(-c2csc(NC(=O)CSCc3c(C)noc3C)n2)cc1OC	i	i	i	?	?
COc1cc(NC(=O)c2ccc(-c3cnn(C)c3)c3ccoc23)cc(OC)c1OC	nt	nt	nt	i	nt
O=C(CN1CCOCC1)Nc1nc(-c2ccc3c(c2)CCN3S(=O)(=O)c2ccccc2)cs1	i	i	?	i	?
CCOC(=O)c1cnc(-n2nc(C)cc2C)nc1NCc1ccccc1	1.4µM	?	2.5µM	-111	21µM
COc1ccc2nc(Nc3ccc4c(c3)OCO4)sc2c1	i	i	?	?	i
CCOC(=O)C1(Cc2cccc(Cl)c2)CCCN(C(=O)c2ccco2)C1 (configuration not stated)	i	i	i	i	?
CCS(=O)(=O)N1N=C(c2cccs2)CC1c1cc2cc(C)ccc2nc1Cl (configuration not stated)	i	?	i	-53.0	i
CC(C)CC1Nc2ncnc(N3CCN(c4ccccn4)CC3)c2N(Cc2ccccc2)C1=O (configuration not stated)	nt	i	nt	-56!	i
CSc1ncccc1C(=O)Nc1cccc(S(=O)(=O)N2CCCCCC2)c1	nt	i	nt	i	i
CCOc1ccc(S(=O)(=O)NCCC(=O)NCc2cccnc2)cc1	nt	i	nt	i	i
CCc1nc(SCC(=O)N2CCN(c3ccccc3)CC2)c2oc3ccccc3c2n1	?	i	i	-67	9.2µM
COc1ccc(C(=O)N/N=C/c2ccccn2)cc1	nt	nt	nt	i	nt
N#Cc1ccccc1/C=N/Nc1nc(-c2ccccc2)c2cc(Br)ccc2n1	11µM	i	i	?	?
Fc1ccccc1C1c2cccn2CCN1C(=S)Nc1cccc(Br)c1 (configuration not stated)	12.6µM	?	?	i	i
Cc1cc(-c2n[nH]c(=S)n2/N=C/c2cccs2)n[nH]1	i	i	?	i	i
Cc1cccc(C)c1OCC(=O)Nc1ccccc1N1CCCCC1	i	i	17.8µM	i	?
CCOC(=O)c1c(C)oc2c1c1c(c3ccccc32)OCN(Cc2ccccn2)C1	7.08µM	i[9.22 µM]	11.2µM	-75.3	i
CCOC(=O)c1sc(NC(=S)NC(=O)c2cccc(OC)c2)nc1C	8.91µM	i	?	i	i
O=c1c2ccccc2nc(/C=C/c2cccc(Br)c2)n1CCCO	i	?	i	-85	?
Cc1ccc(NC(=O)NC(=O)COc2ccccc2C(N)=O)c(C)c1	nt	i	nt	i	i
CC(=O)Nc1ccc(S(=O)(=O)N2CCC(C(N)=O)(N3CCCCC3)CC2)cc1	i	i	i	i	i
Cc1cccc(-n2c(-c3csc4ccccc34)n[nH]c2=S)c1	2µM	i	i	i	i
COC(=O)c1ccc2nc(-c3ccco3)c(Cc3cccc(F)c3)n2c1	nt	nt	nt	i	nt
SMILES	RORg inh	SW480 rerep	VP16 counter	IL-1B inflam inh	MCF10A rerep
COC(=O)CSc1cc(SCC(=O)OC)c(C#N)c(SCC(=O)OC)c1	i	i	i	-112.7	?
CCC(C)(C)C1CCc2c(sc(NC(=O)c3cccs3)c2C(N)=O)C1 (configuration not stated)	i	?	i	i	i
Cc1ccn2cc(-c3cccc(NC(=O)c4cccs4)c3)nc2c1	i	i	?	-98.8	?
COc1cc(CNc2ccccc2)c([N+](=O)[O-])cc1OC	i[1.91 µM]	i	i	i	i
CCOC(=O)c1ccc(NC(=O)c2nc[nH]c2C(=O)NC[C@@H](C)O)cc1	nt	nt	nt	i	nt
Nc1nonc1N/N=C/c1c(O)ccc2ccccc12	11µM	i	i	-59	i
CCN1CCN(c2nc3c(C)cccn3c(=O)c2/C=C(\C#N)C(=O)NCCOC)CC1	i	6.5µM	i	i	16µM
CCn1c(/C=C/c2ccc(O)c(O)c2)nc2ccccc2c1=O	i	?	i	i	?
COCCNC(=O)CN1CCC(NC(=O)c2ccco2)CC1	13µM	i	?	i	i
O=c1c2ccccc2[nH]c2ccccc12	?	18µM	20µM	i	i
Cc1ccc(S(=O)(=O)N[C@@H](CC(C)C)C(=O)N2CCC(C(=O)N[C@H](C(=O)O)C(C)C)CC2)cc1	i	i	i	i	i
C[C@@H](NC(=O)c1nc[nH]c1C(=O)NCc1ccc(CNC(=O)OC(C)(C)C)cc1)c1ccccc1	nt	i	nt	i	?
COc1ccc(C2/C=C\CN(C(=O)OCC3c4ccccc4-c4ccccc43)CC(=O)N2Cc2cccc(F)c2)cc1 (configuration not stated)	i	i	i	i	?
COC(=O)C1CCN(c2nc3ccccc3nc2C(C#N)C(=O)NCCc2ccccc2)CC1 (configuration not stated)	i	i	i	i	?
COc1cccc(C2CC3(CC(C)(C)NC(=S)N3)Oc3cc(O)ccc32)c1 (configuration not stated)	i	?	i	i	?
O=C(CSc1nnc(CCc2ccccc2)n1-c1ccc(Cl)cc1)NCc1ccccc1	i	i	i	i	i
Cc1ccc(S(=O)(=O)N(C)C)cc1NC(=O)C(C)N(C)CCOc1ccc(Cl)cc1 (configuration not stated)	?	?	?	i	18µM
COc1ccc(Cl)cc1-c1cc(C(=O)Nc2ccccc2)[nH]n1	nt	nt	nt	i	nt
Cc1ccc(NC(=O)c2ccc(OCC3CCCO3)cc2)nc1 (configuration not stated)	nt	i	nt	i	i
O=C(CC12CC3CC(CC(C3)C1)C2)NC(=S)NCc1ccco1	3.55µM	i	?	i	i
Nc1cc2sc(-c3ccc(C(=O)O)cc3)nc2cc1Cl	10µM	i	11.2µM	i	?
OCCNC(=S)NC1CCCCC1	i	i	i	i	i
COc1ccc(-c2nnc(NC(=O)c3ccc(S(=O)(=O)N4CCc5ccccc5C4)cc3)o2)cc1	0.126µM	?	0.251µM	i	i
CCc1nccn1C(=O)c1cnn2c(C(F)F)cc(-c3ccc(C)cc3)nc12	i	?	i	nt	18µM
O=C(Nc1ccc(Cc2ccc(NC(=O)C3CC3)cc2)cc1)C1CC1	i	i[9.22 µM]	i	i	?
COc1ccc(-c2cc(C(=O)N3CCCC3)c3ccccc3n2)cc1	i	i	i	i	i
CN(CC(=O)Nc1ccc(Cl)c(C(F)(F)F)c1)C(=O)c1cnccn1	nt	i	nt	i	i
S=C(Nc1ccccc1)N1CCCCC1	11.2µM	?	i	i	i
CC(C)c1nc(SCC(=O)N2CCCC2)c2ccccc2n1	i	i	i	?	i
CCCN(CC(=O)Nc1ccccc1C)C(=O)CCN1C(=O)c2cccc([N+](=O)[O-])c2C1=O	nt	i	nt	-51	i
